TSHR antag – Antagonists of the Thyroid Stimulating Hormone Receptor: HTS campaign. Thyrotropin receptor (Homo sapiens), P16473. TSHR-expressing cells, TSH-stimulated cAMP HTRF, 2 h; stronger effect = lower value. activity change, negative = inhibition, % at 11.5 µM. hit rate 0.2% among 330,000. AID 504810, 2011;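 active = activity change below a set negative limit, meaning inhibition stronger than a set level, cut at about -70% in these data; inconclusive = activity change between two set negative limits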; note: % is set by controls: 0 for no effect and ±100 for the full control effect
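TSHR-expressing cells, 200/well, pre-treated with compound, then stimulated with EC80 TSH (4nM final) for 2 hours at 37 deg C. cAMP measured by competitive HTRF: anti-cAMP cryptate antibody in lysis buffer plus cAMP-d2, read after 30 minutes at room temperature.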
Vif-APOBEC3F blk – qHTS for Inhibitors of Vif-A3F Interactions: qHTS. AID 602313, 2012. Potency, µM (series often up to 46.1 µM), inactives show top-dose activity, negative = active. hit rate 0.2% among 390,000. HeLa A3F-eYFP + Vif (tagged APOBEC3F with the HIV-1 protein that degrades it), YFP fluorescence increase; note: potency is the fitted concentration of half-maximal effect; % of control where 0% means no effect; nearly all actives have a fitted effect of over 65% in size
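HeLa cells stably expressing A3F-eYFP plus Vif, plated and incubated overnight at 37 deg C, then exposed to compounds overnight at 37 deg C. Blocked degradation read as raised yellow fluorescence (Ex 488/Em 500-530).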
VDR inhibitor – Inhibitors of the vitamin D receptor (VDR): qHTS; VDR-SRC2-3 peptide fluorescence polarization, 2 h; hit rate 0.93% among 400,000; Potency, µM, inactives show max response, negative = inhibition, usual class: inhibitors; note: potency is the fitted concentration of half-maximal effect; % is set by controls: 0 for no effect and ±100 for the full control effect
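FP read-out; VDR + SRC2-3 coactivator peptide; 23 nl compound by pintool; 2 h RT incubation; reagents held at 4 deg C, protected from light.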
PLK1 PBD inh – qHTS for Inhibitors of PLK1-PDB (polo-like kinase 1 - polo-box domain): Primary Screen. Potency, µM, without a hit: max response, negative = inhibition, hits mostly inhibitors. Serine/threonine-protein kinase PLK1 (Homo sapiens), P53350. hit rate 2.8% among 360,000. Plk1 PBD binding of FITC phosphopeptide, fluorescence polarization; note: potency is the fitted concentration of half-maximal effect; series mostly up to about 57 µM; % is set by controls: 0 for no effect and ±100 for the full control effect; nearly all actives have a fitted effect of over 65% in size
Vif-A3G inh – qHTS for Inhibitors of Vif-A3G Interactions: qHTS | HeLa A3G-eYFP + Vif (tagged APOBEC3G with the HIV-1 protein that degrades it), YFP fluorescence, overnight | Potency, µM (titrated, usually from 46.1 µM), for the others: top-dose activity, negative = active, actives largely listed as inhibitors | hit rate 0.076% among 410,000 | AID 602310, 2012; note: potency is the fitted concentration of half-maximal effect; % is set by controls: 0 for no effect and ±100 for the full control effect; nearly all actives have a fitted effect of over 60% in size
Target sequence (Q9HC16 whole entry, looked up): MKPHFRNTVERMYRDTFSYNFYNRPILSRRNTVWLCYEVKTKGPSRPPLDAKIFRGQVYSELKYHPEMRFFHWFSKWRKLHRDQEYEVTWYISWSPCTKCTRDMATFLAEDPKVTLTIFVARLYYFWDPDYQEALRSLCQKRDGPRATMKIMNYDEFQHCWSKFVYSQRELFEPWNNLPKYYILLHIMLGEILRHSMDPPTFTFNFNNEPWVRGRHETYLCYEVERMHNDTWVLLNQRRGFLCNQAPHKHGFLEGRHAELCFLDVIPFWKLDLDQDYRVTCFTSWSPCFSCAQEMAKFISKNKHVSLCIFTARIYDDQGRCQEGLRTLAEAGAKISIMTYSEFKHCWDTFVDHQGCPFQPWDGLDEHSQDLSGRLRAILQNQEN
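Read-out is eYFP fluorescence (Ex 488/Em 500-530) from Vif-expressing HeLa A3G-eYFP cells; more signal means A3G escaped Vif-mediated degradation. Cells plated overnight, compound pinned in, incubated overnight at 37 deg C.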
The depositor's hits bear a star; ! = a repeat was not active. An excerpt weighted towards active compounds, which were near 3.1% of everything screened. Unless noted, calls come from the whole dose curve; as a rule, active = well fitted curve in the direction sought with a large enough effect; inconclusive = small, poorly fitted or top-dose-only effect, or another doubt; inactive = no such curve, though single readings can be large; an effect the other way counts as inactive or inconclusive.

`c1ccc(CNc2nc(-c3cccnc3)nc3ccccc23)cc1` gave TSHR antag 3, Vif-APOBEC3F blk -12%, VDR inhibitor 18µM*!, PLK1 PBD inh -8% and Vif-A3G inh -22%.
C=CCC(C)(O)c1cccs1 (stereo not drawn) was read as VDR inhibitor -2%.
For CC(C)CN1C(=O)NC(NS(=O)(=O)c2ccc(N)cc2)(C(F)(F)F)C1=O (stereo not drawn) the results were TSHR antag 22, Vif-APOBEC3F blk 2%, VDR inhibitor -3%, PLK1 PBD inh 21µM* and Vif-A3G inh 3%.
Screening CC(=O)Nc1ccc(SC(Sc2ccc(NC(C)=O)cc2)c2ccccc2)cc1 returned Vif-APOBEC3F blk 8%, VDR inhibitor -17%, PLK1 PBD inh 17µM* and Vif-A3G inh -6%.
CC(=O)c1cc2c(cc1O)OC(C)(C)C=C2 was read as VDR inhibitor 2%.
For CCC(=O)Nc1sc2c(c1C(=O)Nc1ccc(Br)cc1)CCCCC2 the results were Vif-APOBEC3F blk 2%, VDR inhibitor 14µM* and Vif-A3G inh -2%.
CCc1c(C)nc2nncn2c1Nc1ccc(Cl)cc1 was read as VDR inhibitor 0%.
Screening Nc1cc(N)nc(SCC(=O)Nc2ccccc2)n1 returned TSHR antag -11, Vif-APOBEC3F blk 1%, VDR inhibitor 6%, PLK1 PBD inh -2% and Vif-A3G inh 0%.
Screening CC(C)n1c(=S)[nH]c2scc(-c3cccs3)c2c1=O returned TSHR antag 15, Vif-APOBEC3F blk 1%, VDR inhibitor 8%, PLK1 PBD inh 27µM* and Vif-A3G inh -11%.
For CC1Oc2ccccc2C=C1/C=N/Nc1ccc(C(=O)O)cc1 (stereo not drawn) the results were TSHR antag -22, Vif-APOBEC3F blk -5%, VDR inhibitor inconclusive, PLK1 PBD inh 24µM* and Vif-A3G inh -16%.
For CCN1/C(=C2/SC(=S)N(C)C2=O)C=Cc2cc(C)ccc21 the results were Vif-APOBEC3F blk -9%, VDR inhibitor 31%, PLK1 PBD inh -20% and Vif-A3G inh 0%.
For Cc1ccc([C@H]2C(C(=O)O)=CC[C@@H](c3cccs3)N2S(=O)(=O)c2ccc(C)cc2)cc1 the results were TSHR antag 9, Vif-APOBEC3F blk -3%, VDR inhibitor -4%, PLK1 PBD inh -21% and Vif-A3G inh -6%.
For CCCCS(=O)(=O)/C=C\C=C/S(=O)(=O)CCCC the results were TSHR antag inconclusive, Vif-APOBEC3F blk -4%, VDR inhibitor 35µM*, PLK1 PBD inh 15µM* and Vif-A3G inh -21%.
`COc1ccc(CNC(=O)C(C)OC(=O)c2cccs2)cc1` (stereo not drawn) gave TSHR antag -101*, Vif-APOBEC3F blk -21%, VDR inhibitor 27%, PLK1 PBD inh -3% and Vif-A3G inh -3%.
CN(C)C=Nc1c(Br)cc(Br)c2nonc12 was read as TSHR antag 7, Vif-APOBEC3F blk 11µM*, VDR inhibitor inconclusive, PLK1 PBD inh inconclusive and Vif-A3G inh inconclusive.
For O=c1[nH]sc2ccccc12 the results were TSHR antag -6, Vif-APOBEC3F blk -3%, VDR inhibitor inconclusive, PLK1 PBD inh 5.3µM* and Vif-A3G inh -7%.
Screening O=C1CSc2ccc(C(=O)Nc3cccc(S(=O)(=O)Nc4ccc(Br)cc4)c3)cc2N1 returned TSHR antag inconclusive, Vif-APOBEC3F blk -16%, VDR inhibitor -19%, PLK1 PBD inh 21µM* and Vif-A3G inh -7%.
For N#CC(C#N)=Cc1cc2ccccc2nc1N1CCCCC1 the results were TSHR antag -4, Vif-APOBEC3F blk -8%, VDR inhibitor 71µM*, PLK1 PBD inh inconclusive and Vif-A3G inh -1%.
O=C(NCc1cccnc1)c1ccc(-c2ccc(Cl)cc2)o1 was read as TSHR antag -5, Vif-APOBEC3F blk inconclusive, VDR inhibitor -9%, PLK1 PBD inh -1% and Vif-A3G inh -5%.
For O=C(O)c1ccc(-c2ccccc2)[nH]1 the results were TSHR antag -11, Vif-APOBEC3F blk 3%, VDR inhibitor 8%, PLK1 PBD inh -3% and Vif-A3G inh -4%.
For CN(C(=S)NC(=O)C1CCCC1)c1ccccc1 the results were Vif-APOBEC3F blk inconclusive, PLK1 PBD inh 30µM* and Vif-A3G inh -4%.

Screens (PubChem)
